Bioassay records deposited in PubChem by National Center for Advancing Translational Sciences (NCATS).
D2 PAM-1 – positive allosteric modulators of human D2 dopamine receptor; P14416; DiscoveRx D2 beta-arrestin cells, luminescence, 90 min; 100% = 57 uM dopamine signal; potentiation, % (concentration not given with the values); actives 0.23% (n = 360,000); in the data active = potentiation above about 50%; inconclusive = mostly about 30% to 49%
Target sequence (P14416 whole entry, looked up): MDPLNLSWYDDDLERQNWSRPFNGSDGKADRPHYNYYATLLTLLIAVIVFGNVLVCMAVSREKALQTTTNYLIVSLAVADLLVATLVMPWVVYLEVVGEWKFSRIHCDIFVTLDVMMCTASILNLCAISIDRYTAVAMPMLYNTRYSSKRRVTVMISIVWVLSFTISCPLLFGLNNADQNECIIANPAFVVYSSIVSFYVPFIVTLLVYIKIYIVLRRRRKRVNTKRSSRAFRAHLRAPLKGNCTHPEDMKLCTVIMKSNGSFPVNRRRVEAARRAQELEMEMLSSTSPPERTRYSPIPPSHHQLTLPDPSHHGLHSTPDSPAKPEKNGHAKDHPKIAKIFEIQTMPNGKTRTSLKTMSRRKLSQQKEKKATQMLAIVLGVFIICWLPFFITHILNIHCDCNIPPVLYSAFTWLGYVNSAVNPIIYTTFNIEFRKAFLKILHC
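PathHunter D2 cells, attached overnight at 37 deg C, received compound in DMSO plus dopamine at EC20 (50 nM final) for 90 min at 37 deg C. Beta-arrestin recruitment was read as luminescence after 1 h with detection reagent at ambient temperature.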
D2 ag-1 – agonists of human D2 dopamine receptor; actives 0.53% (n = 340,000); HEK293 T-REx D2 cells, calcium flux agonist mode; P14416; activation, % at 2 µM; AID 485358;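 active = activation over 3 SD above normal in the single-dose calcium agonist read, cut at about 30% in these data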; also: 0% is about no effect
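HEK293 Trex D2 cells, tetracycline-induced, o/n 30 C 5% CO2; no-wash Ca dye, RT 30–90 min; 10-cycle baseline, 23 nl cpd added, kinetic Ca read 180 s; agonist hits = positive Ca response.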
D2 PAM-2 – D2 dopamine receptor (human) potentiation. P14416. HEK293 T-REx D2, calcium flux, EC20 dopamine potentiation. potentiation, % at 10 µM. actives 0.34% (n = 340,000). AID 485347;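 active = potentiation over 3 SD above the plate norm, cut at about 30% in these data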; also: 0% is about no effect
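Calcium flux readout, no-wash dye, 1 read/s. Inducible HEK293 Trex D2 line, overnight 30 C. Compound alone 180 s (agonist flags), then EC20 dopamine, another 180 s to score potentiation.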
D2 antag – D2 dopamine receptor (human) antagonism; P14416; HEK293 TREx D2 cells, calcium flux, dopamine EC80; inhibition, % at 10 µM; actives 2% (n = 340,000); AID 485344; in the data active = inhibition above about 30%; inactive = below that, where a call was filed; also: 0% is about no effect
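Tetracycline-induced HEK293 T-REx cells expressing D2 force-coupled to calcium signalling were dye-loaded, exposed to compound for 180 s, then challenged with an EC80 of dopamine; calcium flux was followed kinetically for a further 180 s.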
D2 ag-2 – activates the human D2 dopamine receptor. P14416. DiscoveRx PathHunter D2 beta-arrestin, luminescence, 90 min; 100% = 57 uM dopamine signal. activation, % (test concentration not listed). actives 0.084% (n = 360,000). AID 624465; in the data active = activation above about 40%; inconclusive = between about 15% and that limit
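DiscoveRx PathHunter D2 beta-arrestin cells (2,100/well) attached overnight, then compound-stimulated 90 min at 37 C in HBSS/10 mM HEPES/0.1% Tween-20 buffer; beta-galactosidase complementation read by luminescence after 1 h at ambient temperature. Dopamine 57 uM final (EC100) as control.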
D3 ag – confirmation of human D3 dopamine receptor agonists, beta-arrestin; shares compounds with D2 ag-1; DiscoveRx D3 beta-arrestin cells, luminescence, 90 min; Potency, µM (top dose mostly 76.9 µM), for inactives: at the highest dose activation, actives largely listed as activators; actives 4% (n = 2,300); AID 720506;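 also: potency is read from the fitted curve at half-maximal effect; 100% = dopamine control response; nearly all actives have a fitted effect of over 70% in size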
D2 ag-3 – counter-screen for D3 agonists: human D2 dopamine receptor agonism. shares compounds with D2 ag-1. DiscoveRx PathHunter D2 beta-arrestin, luminescence, 90 min; response scale: percent relative to full dopamine signal. Potency, µM (doses to about 76.9 µM), for the others: at the top dose activation, usual class: activators. actives 5.9% (n = 2,300). AID 720507; also: potency is read from the fitted curve at half-maximal effect; % of control where 0% means no effect; nearly all actives have a fitted effect of over 70% in size
* = called active by the depositor; u = inconclusive; x = no result shown. An excerpt weighted towards active compounds, which were near 2.4% of everything screened. Unless noted, calls follow the shape of the dose curve; as a rule, active = well fitted activation curve with a large enough effect; inconclusive = small, poorly fitted or top-dose-only effect; inactive = flat fitted curve, though single readings scatter.

SMILES	D2 PAM-1	D2 ag-1	D2 PAM-2	D2 antag	D2 ag-2	D3 ag	D2 ag-3
Nc1nc(N2CCN(Cc3ccccc3)CC2)n[nH]1	u	94*	-27	-19	68*	u	4.5µM*
COCCCn1c(SCC(=O)NC2CCS(=O)(=O)C2)nnc1-c1ccc(Cl)cc1 (stereo unspecified)	-1	0	4	-6	-4	-3%	-2%
CCOC(=O)C1CCN(C(=O)Cn2nc(CC)n3c(cc4sccc43)c2=O)CC1	x	x	-5	x	x	x	x
NC(=O)c1nsc(C(=O)N(c2ccccc2)C(C(=O)NCc2ccc(F)cc2)c2ccco2)c1N (stereo unspecified)	2	x	x	x	4	x	x
CCC(O)c1nc2ccccc2n1CCOc1cc(C)cc(C)c1 (stereo unspecified)	x	-1	11	x	x	x	x
COc1ccc(Cl)cc1NC(=O)Cn1ccn(Cc2ccc(C)cc2)c(=O)c1=O	x	1	8	x	x	x	x
COC(=O)c1cn(CC(=O)N2C(C)CCCC2C)c2ccccc12 (stereo unspecified)	8	1	-9	5	-3	x	x
O=C(CCNS(=O)(=O)c1ccc(Br)cc1)NCc1cccs1	0	-2	11	-2	-2	x	x
COc1ccc(C(=O)c2ncc(C(F)(F)F)cc2Cl)cc1	-7	0	7	-10	2	x	x
O=C(NCCN1CCN(c2ccccc2)CC1)C1CCCN(S(=O)(=O)c2cnc[nH]2)C1 (stereo unspecified)	74*	74*	-25	76*	u	u	u
COc1ccccc1OCCNC(=O)c1ccco1	-2	1	-6	1	-5	x	x
O=S(=O)(c1ccc(NC(=S)N/N=C/c2ccc(Oc3ccccc3)cc2)cc1)N1CCOCC1	-5	1	-12	8	4	x	x
COc1ccc(C(=O)CN2C(=O)N(c3cc(C)cc(C)c3)S(=O)(=O)c3ccccc32)cc1	x	-1	4	x	x	x	x
CCOc1cc(C(=O)Nc2ccc(-c3nc4ccccc4s3)cc2Cl)cc(OCC)c1OCC	x	-2	5	x	x	x	x
CCCNC(=O)C(Cc1ccc(Br)cc1)NC(=O)c1ccc(C#N)cc1 (stereo unspecified)	-1	0	-1	19	-2	-8%	-4%
Cc1ccc(N2CC(C(=O)OCC(=O)Nc3cc(C)on3)CC2=O)c(C)c1 (stereo unspecified)	-13	0	-5	-5	-3	x	x
COc1ccc(N(C)S(=O)(=O)c2cccc(C(=O)N3CCN(Cc4ccc5c(c4)OCO5)CC3)c2)cc1	-12	58*	-15	-3	6	3%	11%
CC(C)c1ccc(NC(=O)CSC2=Nc3ccccc3C3=NC(CC(=O)NCc4ccc(F)cc4)C(=O)N23)cc1 (stereo unspecified)	x	-1	5	x	x	x	x
O=c1c2cccnc2[nH]c(=S)n1CCCN1CCN(c2ccccc2F)CC1	-5	82*	-23	116*	u	8%	u
CCN1CCN(C(=O)Nc2cccc(C(F)(F)F)c2)CC1	-7	0	-6	-4	1	x	x
COc1ccc(Cl)cc1NC(=O)CNC(c1ccccc1)c1ccccc1	-5	1	-2	-6	-2	x	x
CCC(=O)c1ccc(OCC(=O)NCCC2=CCCCC2)c(OC)c1	-4	-1	-1	-4	-1	x	x
O=C(NCC1CCCO1)C(=O)NCC(c1ccco1)N1CCN(c2ccc(F)cc2)CC1 (stereo unspecified)	-12	2	5	9	-3	x	x
Cc1c(Cl)cccc1NC(=O)CCS(=O)(=O)c1cccc2nsnc12	x	1	-15	x	x	x	x
Fc1ccc(CN2CCC(Cc3ccccc3)CC2)cc1F	-6	0	-16	-18	0	x	x
Cn1cnc(S(=O)(=O)N2CCC(C(=O)Nc3ccc(Cl)c(C(F)(F)F)c3)CC2)c1	x	-4	-5	x	x	x	x
CC(=O)c1cccc(NC(=O)c2noc3c2CCCC3)c1	x	0	-5	x	x	x	x
CC(C)(C)OC(=O)N[C@H](C(=O)OC(C)(C)C)c1ccc2ccccc2c1	-1	-1	15	-6	-5	2%	-4%
